ChEMBL document CHEMBL3433997, “St. Jude Leishmania screening dataset” (2016)

What was measured:
Assay type in all cases: functional
[1] = biological target: Solute carrier family 2, facilitated glucose transporter member 1 (Homo sapiens) (UniProt P11166); experiment: ST_JUDE_LEISH: Cytotoxicity at 2uM final concentration against transgenic Leishmania Mexicana promastigotes LmGLUT1 that are glucose transport deficient and complemented with the human glucose transporter GLUT1. Activity is measured by DNA content using SYBR green in vitro
Solute carrier family 2, facilitated glucose transporter member 1 (Homo sapiens), sequence (P11166 whole entry): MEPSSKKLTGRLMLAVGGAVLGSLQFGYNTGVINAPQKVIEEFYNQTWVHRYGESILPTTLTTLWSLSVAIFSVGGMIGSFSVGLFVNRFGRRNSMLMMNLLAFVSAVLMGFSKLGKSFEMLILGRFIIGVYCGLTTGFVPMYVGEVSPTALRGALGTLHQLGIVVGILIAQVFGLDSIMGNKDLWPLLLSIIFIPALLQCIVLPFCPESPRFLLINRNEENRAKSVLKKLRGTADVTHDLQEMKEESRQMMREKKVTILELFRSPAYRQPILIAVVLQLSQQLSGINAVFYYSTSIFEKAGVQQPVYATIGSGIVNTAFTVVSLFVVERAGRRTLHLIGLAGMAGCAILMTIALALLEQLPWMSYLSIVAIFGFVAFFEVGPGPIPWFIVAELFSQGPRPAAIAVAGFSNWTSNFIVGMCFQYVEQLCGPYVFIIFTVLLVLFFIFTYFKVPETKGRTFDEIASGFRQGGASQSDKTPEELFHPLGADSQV

[2] = biological target: Hexose transporter 1 (Plasmodium falciparum) (UniProt O97467); experiment: ST_JUDE_LEISH: Cytotoxicity at 2uM final concentration against transgenic Leishmania Mexicana promastigotes LmPfHT that are glucose transport deficient and complemented with the Plasmodium falciparum hexose transporter. Activity is measured by DNA content using SYBR green in vitro
[3] = biological target: Glucose transporter (Leishmania mexicana) (UniProt O61059); experiment: ST_JUDE_LEISH: Cytotoxicity at 2uM final concentration against transgenic Leishmania Mexicana promastigotes LmGT2 that are glucose transport deficient and complemented with the L. Mexicana glucose transporter 2. Activity is measured by DNA content using SYBR green in vitro

| Structure (SMILES) | inhibition [1] | inhibition [2] | inhibition [3] |
| --- | --- | --- | --- |
| O=C(Nc1cccc(CN2CCCN(Cc3ccc(O)cc3)CC2)c1)c1cc2ccccc2s1 | -1.48% | 1.71% | -2.92% |
| CCN(CC)CC#Cc1ccc2[nH]c(C)c(Cl)c(=O)c2c1 | 3.66% | 3.51% | 4.12% |
| Cc1cccc(C)c1N1CCN(C2CCC(NC(=O)c3cc4ccccc4[nH]3)CC2)CC1 (stereo unspecified) | 1.58% | -0.69% | -0.14% |
| Cc1cccc2nc(-c3ccc(-c4cccc(CNCCc5ccncc5)c4)s3)[nH]c12 | 3.13% | 1.49% | 2.73% |
| COc1cc2c(cc1OC)CN(CCCCc1ccc(NC(=O)c3cc(Cl)cc(Cl)c3)cc1)CC2 | 4.58% | 4.95% | -0.56% |
| Cc1ccc(Sc2ccc(NC(=O)CN3CCN(C(=O)c4ccco4)CC3)cc2)cc1C | 9.84% | 9.65% | 6.7% |
| Cc1nc(N)nc(N)c1OCc1cccc2ccccc12 | 0.2% | 1.33% | -1.23% |
| COc1ccc2c(=NN=Cc3cccc(C)n3)cc(-c3ccccc3)[nH]c2c1 | 4.3% | 2.19% | 4.08% |
| Fc1ccc2[nH]c(-c3cccc(-c4ccc(CN5CCCCC5)cc4)c3)nc2c1 | 4.18% | 3.6% | 2.43% |
| COc1ccccc1C1CCN(C2CCC(NC(=O)c3cc(-c4ccc(Cl)cc4)cs3)CC2)CC1 (stereo unspecified) | -0.61% | 2.96% | 0.71% |
| NC(=O)c1cccc(Nc2nccc(Nc3ccc(Oc4cccc5ccccc45)cc3)n2)c1 | 7.84% | 7.66% | 1.31% |
| COc1ccc2nccc([C@@H](O)CN3CCC(NCc4cc5cc(OC(F)(F)F)ccc5[nH]4)CC3)c2c1 | 9.94% | 10.4% | 3.79% |
| CCOC(=O)c1nc(-c2ccccc2)[nH]c1NC(=S)NC1CCCCC1 | -0.61% | -0.88% | -6.59% |
| COc1cc(C)nc2ccc(NC(=O)c3ccc(C(=O)Nc4ccc5nc(C)cc(OC)c5c4)cc3)cc12 | -1.93% | -1.5% | 1.25% |
| CC(=O)Nc1cccc(C(=O)Nc2cccc(-c3ccc(-c4nc5cc(C(F)(F)F)ccc5[nH]4)s3)c2)c1 | 0.34% | 0.52% | 0.89% |
| Cc1cc(NCCCOc2ccc(Cl)cc2)nc(NCc2ccccc2)n1 | 18.8% | 11.1% | 7.19% |
| CN1CCN(Cc2nc(-c3ccc4c(Nc5ccc(F)c(O)c5)ccnc4c3)cs2)CC1 | 7.7% | 1.76% | 0.94% |
| COc1ccc(Nc2nccc(N3CCC(NC(=O)C(C)c4ccc(Cl)cc4)CC3)n2)cc1 (stereo unspecified) | 0.43% | 0.07% | 0.26% |
| CCC(=O)Nc1nnc(Cc2ccc(OC)c(OC)c2)s1 | 9.1% | 10.1% | 6.69% |

| Structure (SMILES) | inhibition [1] | inhibition [2] | inhibition [3] |
| --- | --- | --- | --- |
| Cc1cc([N+](=O)[O-])ccc1NC(=O)Nc1cccc(C(F)(F)F)c1 | 5.58% | 3.9% | 4.81% |
| CC(=O)Nc1cccc(C(=O)Nc2cccc(-c3ccc(-c4nc5cccc(C)c5[nH]4)s3)c2)c1 | 3.54% | 1.14% | 0.43% |
| O=[N+]([O-])c1cccc(Nc2cncc(-c3ccc(CO)cc3)c2)c1 | 2.04% | 0.66% | 0.83% |
| COc1ccc2nccc([C@@H](O)CN3CCC(NCc4cc5ccccc5[nH]4)CC3)c2n1 | 46% | 59.2% | 62.5% |
| CCCc1cc(NCC)nc(Nc2ccc(C)cc2)n1 | 23.6% | 7.16% | 4.06% |
| O=C(Nc1ccc(Cl)cc1)Nc1ccc(-c2cccc(-c3nc4ccccc4[nH]3)c2)cc1 | 1.48% | 2.71% | -1.97% |
| Cc1ccc(C(=O)N2CCc3cc4nccc(N5CCN6CCC[C@H]6C5)c4cc32)cc1 | 1.81% | 0.6% | 1.55% |
| O=C(Nc1cccc(F)c1)c1ccc(C(=O)NC2CCN(CC3CCCCC3)C2)cc1 (stereo unspecified) | 11.1% | 9.73% | 8.76% |
| C=CCOC(=O)N1CCC(CNCc2ccc(-c3cccc(-c4nc5ccccc5[nH]4)c3)cc2)C1 (stereo unspecified) | 3.24% | 1.73% | 3.33% |
| Cc1[nH]c(C)c(-c2ccc(OCCSc3ccncc3)cc2)c(=O)c1Br | 1.9% | -0.1% | 0.05% |
| COc1ccc(OCCCN2CCCCC2)cc1S(=O)(=O)c1ccc(OCc2ccc(C(F)(F)F)cc2)cc1 | 2.4% | 0.01% | 2.1% |
| O=C(CC1NC(=O)c2ccccc21)Nc1ccc(-c2cccc(-c3nc4cc(C(F)(F)F)ccc4[nH]3)c2)cc1 (stereo unspecified) | 1.2% | 2.78% | 0.79% |
| CN(C)Cc1cccc(-c2ccc(NC(=O)c3ccc4c(=O)n(Cc5ccoc5)cnc4c3)cc2)c1 | 63.7% | 54.6% | 24.1% |
| O=C(C=CC(=O)N1CCCCC1)NCc1ccccc1 | 2.97% | 3.29% | 2% |
| Cc1cccc(Nc2nccc(NCC(O)c3cccc(C(F)(F)F)c3)n2)c1 (stereo unspecified) | 7.67% | 7.59% | 2.59% |
| O=C(O)CCSSc1cccc[n+]1[O-] | 29.9% | 48.3% | 3.25% |
| C[C@@H](C(=O)N1CCOCC1)N1CC[C@H](NS(=O)(=O)c2ccc3ccnc(N)c3c2)C1=O | -1.02% | -1.24% | -4.28% |
| Cc1ccccc1C1CCN(C2CCC(NC(=O)/C=C/c3cc(C(F)(F)F)ccc3F)CC2)CC1 (stereo unspecified) | 2.67% | 2.98% | 3.34% |
